The nature of assay [1]: suppression of KLF5 promoter-driven luciferase – DLD-1 cells, luminescence, confirmation (AID 1834;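 active means inhibition above a set limit taken from the earlier primary screen, cut at about 63% in these data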;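 further: 0% = DMSO wells and 100% = LY294002 at 200 µM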). Particulars: DLD-1 KLF5 promoter firefly luciferase reporter, at 4 µM, hits give high values.
Assay [2] is described as follows: IEC-6 intestinal cell killing – luminescence, triplicate, cytotoxicity control for KLF5 inhibitor project (AID 1905; in the data active means inhibition above about 23%;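 further: cells exposed to compounds for 48 hours before viability read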). Particulars: IEC-6 rat intestinal cells, viability luminescence; at 4 µM; hits give high values.
Assay [3] has as its target Nuclear receptor coactivator 3 (Homo sapiens) (UniProt Q9Y6Q9). The experiment in a line: NCOA3 GAL4-fusion reporter inhibition – cell-based, luminescence, quadruplicate, confirmation (AID 588792;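 active means mean inhibition over 43.08%, the solvent-only control mean plus 3 SD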;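 further: 0% = DMSO treated cells and 100% = gossypol at 36 µM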). Particulars: HEK293 GAL4-SRC3 luciferase reporter, at 3.6 µM, hits give high values.
Assay [4] deals with transactivating tegument protein VP16 (Human herpesvirus 1), Gal4-VP16 luciferase reporter. The experiment in a line: repression of VP16-driven luciferase reporter – cell-based, luminescence, high throughput, counter-screen for SRC3 inhibitor project (AID 588794; in the data active means inhibition above about 30%). Particulars: mammalian cells, at 3.6 µM, hits give high values.
The target in assay [5] is Nuclear receptor coactivator 1 (Homo sapiens) (UniProt Q15788). The experiment in a line: NCOA1 GAL4-fusion reporter inhibition – cell-based, luminescence, quadruplicate, confirmation (AID 588820;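 active means mean inhibition above 46.68%, the untreated control wells mean plus 3 SD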;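 further: 0% = DMSO wells and 100% = gossypol 36 µM treated wells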). Particulars: HEK293 GAL4-SRC1 luciferase reporter, at 3.6 µM, hits give high values.
Chain of Nuclear receptor coactivator 1 (Homo sapiens) (Q15788 whole entry, looked up, the tested form may be a part): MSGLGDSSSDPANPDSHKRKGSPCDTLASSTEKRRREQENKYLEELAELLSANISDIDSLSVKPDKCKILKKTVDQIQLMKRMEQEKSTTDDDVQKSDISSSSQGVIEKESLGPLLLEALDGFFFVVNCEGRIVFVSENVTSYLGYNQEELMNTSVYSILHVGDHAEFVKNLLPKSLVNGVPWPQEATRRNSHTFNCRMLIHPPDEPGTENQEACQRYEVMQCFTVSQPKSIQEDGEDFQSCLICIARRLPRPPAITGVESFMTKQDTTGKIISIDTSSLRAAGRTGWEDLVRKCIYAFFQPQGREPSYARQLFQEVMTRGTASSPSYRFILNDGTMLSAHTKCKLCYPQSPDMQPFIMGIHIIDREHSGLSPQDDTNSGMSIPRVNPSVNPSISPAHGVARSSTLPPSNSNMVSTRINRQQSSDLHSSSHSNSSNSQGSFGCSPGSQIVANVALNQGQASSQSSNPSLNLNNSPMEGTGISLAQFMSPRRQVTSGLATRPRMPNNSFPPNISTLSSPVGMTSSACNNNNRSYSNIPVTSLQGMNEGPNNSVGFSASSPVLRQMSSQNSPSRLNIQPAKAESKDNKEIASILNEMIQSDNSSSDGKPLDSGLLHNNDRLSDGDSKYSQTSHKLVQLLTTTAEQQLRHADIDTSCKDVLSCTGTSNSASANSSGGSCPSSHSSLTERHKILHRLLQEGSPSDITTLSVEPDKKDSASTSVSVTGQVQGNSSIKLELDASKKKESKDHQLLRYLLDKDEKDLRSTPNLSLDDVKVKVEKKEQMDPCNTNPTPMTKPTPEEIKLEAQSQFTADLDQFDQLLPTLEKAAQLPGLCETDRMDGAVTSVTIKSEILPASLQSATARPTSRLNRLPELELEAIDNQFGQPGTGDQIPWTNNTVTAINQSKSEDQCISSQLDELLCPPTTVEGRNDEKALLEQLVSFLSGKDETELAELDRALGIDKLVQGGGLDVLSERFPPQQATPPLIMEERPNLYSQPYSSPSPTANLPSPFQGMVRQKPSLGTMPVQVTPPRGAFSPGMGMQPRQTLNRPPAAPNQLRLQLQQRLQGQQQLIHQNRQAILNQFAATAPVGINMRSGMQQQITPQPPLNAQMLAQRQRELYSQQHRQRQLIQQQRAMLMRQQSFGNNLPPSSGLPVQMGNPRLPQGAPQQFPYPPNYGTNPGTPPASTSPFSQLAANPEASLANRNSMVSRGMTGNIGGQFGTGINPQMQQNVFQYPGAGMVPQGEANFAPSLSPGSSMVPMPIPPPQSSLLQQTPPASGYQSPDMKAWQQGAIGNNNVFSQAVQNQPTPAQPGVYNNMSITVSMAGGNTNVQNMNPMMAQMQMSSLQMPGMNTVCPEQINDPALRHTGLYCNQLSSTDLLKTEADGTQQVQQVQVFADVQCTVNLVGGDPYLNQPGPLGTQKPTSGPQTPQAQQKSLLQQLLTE
Assay [6] can be described thus: repression of VP16-driven luciferase reporter – cell-based, luminescence, high throughput, counter-screen for SRC1 inhibitor project (AID 588824; in the data active means inhibition above about 25%). Particulars: cell-based VP16 transactivation luciferase luminescence; at 3.6 µM; hits give high values.
A short description of assay [7]: StAR promoter reporter inhibitors, counter-screen for LRH-1 inverse agonist project, cell-based, luminescence, high throughput (AID 651611; in the data active means inhibition above about 28%). The following applies: StAR promoter luciferase reporter counterscreen, at 3.6 µM, hits give high values.
Assay [8] addresses Nuclear receptor subfamily 5 group A member 2 (Homo sapiens) (UniProt O00482). Briefly: NR5A2 activity suppression in reporter cells – cell-based, luminescence, confirmation (AID 651613; in the data active means inhibition above about 42%;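 further: HEK293T cells co-transfected with LRH-1 and StAR promoter luciferase reporter; 0% = vehicle wells and 100% = parental cells lacking receptor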). The following applies: cell-based LRH-1 luciferase reporter, inverse agonism; at 3.6 µM; hits give high values.
Assay [9] concerns the target Steroidogenic factor 1 (Homo sapiens) (UniProt Q13285). Briefly: inverse agonism at SF1 nuclear receptor – cell-based, luminescence, high throughput, counter-screen for LRH-1 inverse agonist project (AID 651614; in the data active means inhibition above about 44%;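 further: cells cotransfected with StAR promoter reporter and SF1 expression vector; 0% = vehicle on cells with receptor and 100% = vehicle on cells lacking receptor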). The following applies: cell-based SF1 luciferase reporter, at 3.6 µM, hits give high values.
Assay [10] can be described thus: compounds suppressing VP16-driven luciferase signal – cell-based, luminescence, high throughput, counter-screen for LRH-1 inverse agonist project (AID 651615; in the data active means inhibition above about 33%). The following applies: Gal4-VP16 luciferase reporter cells, at 3.6 µM, hits give high values.
The nature of assay [11]: VP16-driven transactivation reporter suppression – cell-based, luminescence, HEK293, counter-screen for COUP-TFII antagonist project (AID 687007; in the data active means inhibition above about 13%). The following applies: HEK293 Gal4-VP16 luciferase reporter, at 8.5 µM, hits give high values.
The target in assay [12] is COUP transcription factor 2 (Homo sapiens) (UniProt P24468). Briefly: retest of COUP-TFII reporter suppressors – cell-based, luciferase reporter, HEK293, triplicate, confirmation (AID 687008;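 active means mean inhibition over three repeats above a set limit taken from the earlier primary screen, cut at about 38% in these data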;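 further: 100% = cells given the luciferase reporter alone without the COUP-TF2 vector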). Particulars: HEK293 NGFI-A luciferase reporter, luminescence; at 8.5 µM; hits give high values.
Chain of COUP transcription factor 2 (Homo sapiens) (P24468 whole entry, looked up): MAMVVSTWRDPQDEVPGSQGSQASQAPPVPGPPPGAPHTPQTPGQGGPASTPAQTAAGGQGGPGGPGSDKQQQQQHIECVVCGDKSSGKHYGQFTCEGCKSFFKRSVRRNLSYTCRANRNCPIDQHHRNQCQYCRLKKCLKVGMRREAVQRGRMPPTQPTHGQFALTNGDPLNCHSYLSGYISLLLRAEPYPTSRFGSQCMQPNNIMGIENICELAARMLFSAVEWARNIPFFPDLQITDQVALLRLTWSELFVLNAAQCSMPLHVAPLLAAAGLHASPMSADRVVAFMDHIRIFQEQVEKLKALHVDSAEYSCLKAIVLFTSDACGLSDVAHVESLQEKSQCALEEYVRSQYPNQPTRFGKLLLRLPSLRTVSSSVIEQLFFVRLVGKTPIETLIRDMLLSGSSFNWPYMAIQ
Assay [13] deals with Neuropeptide Y receptor type 2 (Homo sapiens) (UniProt P49146). Briefly: human Y2 receptor positive modulation or activation – cell-based, confirmation (AID 1539; in the data active means activation above about 33%). Particulars: cell-based NPY-Y2 potentiator/agonist assay; at 3.6 µM; hits give high values.
Chain of Neuropeptide Y receptor type 2 (Homo sapiens) (P49146 whole entry, looked up): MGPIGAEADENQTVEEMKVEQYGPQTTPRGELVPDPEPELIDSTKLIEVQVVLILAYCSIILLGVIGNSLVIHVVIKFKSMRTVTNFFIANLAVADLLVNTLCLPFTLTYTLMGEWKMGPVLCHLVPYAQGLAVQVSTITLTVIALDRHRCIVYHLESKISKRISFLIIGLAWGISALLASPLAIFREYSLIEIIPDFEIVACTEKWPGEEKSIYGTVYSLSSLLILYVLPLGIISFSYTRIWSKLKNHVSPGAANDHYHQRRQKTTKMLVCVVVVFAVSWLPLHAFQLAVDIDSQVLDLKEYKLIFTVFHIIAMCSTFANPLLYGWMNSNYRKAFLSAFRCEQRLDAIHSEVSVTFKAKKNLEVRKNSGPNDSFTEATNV
For assay [14], the target named is Neuropeptide Y receptor type 1 (Homo sapiens) (UniProt P25929). Briefly: human Y1 receptor positive modulation or activation – cell-based, fluorescence, counter-screen for NPY-Y2 potentiator project (AID 1651; in the data active means activation above about 45%;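 further: cells stimulated with submaximal NPY then isoproterenol with phosphodiesterase inhibitor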). Particulars: Y1 HEK293-CNG cells, membrane potential fluorescence; at 3.6 µM; hits give high values.
Chain of Neuropeptide Y receptor type 1 (Homo sapiens) (P25929 whole entry, looked up): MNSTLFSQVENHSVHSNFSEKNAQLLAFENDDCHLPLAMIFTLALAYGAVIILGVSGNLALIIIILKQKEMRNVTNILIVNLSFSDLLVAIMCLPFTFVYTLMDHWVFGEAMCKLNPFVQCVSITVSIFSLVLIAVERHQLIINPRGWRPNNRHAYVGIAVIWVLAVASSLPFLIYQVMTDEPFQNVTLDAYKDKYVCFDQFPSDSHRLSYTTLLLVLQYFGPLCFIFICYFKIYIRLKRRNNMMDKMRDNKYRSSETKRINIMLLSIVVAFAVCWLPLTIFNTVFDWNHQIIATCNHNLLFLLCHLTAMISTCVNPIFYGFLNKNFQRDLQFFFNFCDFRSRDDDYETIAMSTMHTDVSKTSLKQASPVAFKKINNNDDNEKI
Assay [15] shares this target. Briefly: human Y1 receptor agonism, CNGC membrane potential – cell-based, fluorescence, selectivity assay for NPY-Y2 potentiator project (AID 1702;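 active means activation above the mean of DMSO-only control wells plus 3 SD, cut at about 18% in these data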;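 further: cells stimulated with 1 µM isoproterenol plus the PDE inhibitor Ro 20-1724; 0% = isoproterenol with DMSO and no NPY and 100% = 40 nM NPY; Y1 agonists lower the membrane potential dye signal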). The following applies: HEK293 Y1-CNGC, at 3.6 µM, hits give high values.
Assay [16] is described as follows: blockers of isoproterenol-driven CNG channel signal – cell-based, HEK293-CNG parental, membrane potential fluorescence, counter-screen for NPY-Y2 potentiator project (AID 1703).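 Further: 0% = DMSO with isoproterenol and 100% = DMSO without isoproterenol.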 The following applies: isoproterenol cAMP, at 3.6 µM, hits give high values.
The target in assay [17] is Neuropeptide Y receptor type 2 (Homo sapiens) (UniProt P49146). Briefly: agonism at human Y2 receptor without NPY – cell-based, fluorescence, counter-screen for NPY-Y2 potentiator project (AID 1710;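 active means activation above the mean of solvent-only control wells plus 3 SD, cut at about 10% in these data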;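 further: cells stimulated by isoproterenol with no NPY added so direct agonism is tested; 0% = DMSO with isoproterenol alone and 100% = NPY at EC100 plus isoproterenol; agonism lowers probe fluorescence through less cAMP and CNG channel opening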). The following applies: HEK293 Y2/CNGC cells, membrane potential fluorescence, agonist mode; at 3.6 µM; hits give high values.

SMILES strings stand for the structures. A number with no mark means an inactive call. The list shows a part of the results. Activity calls are given as the source filed them.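 How the source made its calls, unless noted: active means inhibition above the control-well mean plus 3 SD of those wells (cut at about 22% in these data); inactive means the rest.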

Chain of Steroidogenic factor 1 (Homo sapiens) (Q13285 whole entry, looked up, the tested form may be a part): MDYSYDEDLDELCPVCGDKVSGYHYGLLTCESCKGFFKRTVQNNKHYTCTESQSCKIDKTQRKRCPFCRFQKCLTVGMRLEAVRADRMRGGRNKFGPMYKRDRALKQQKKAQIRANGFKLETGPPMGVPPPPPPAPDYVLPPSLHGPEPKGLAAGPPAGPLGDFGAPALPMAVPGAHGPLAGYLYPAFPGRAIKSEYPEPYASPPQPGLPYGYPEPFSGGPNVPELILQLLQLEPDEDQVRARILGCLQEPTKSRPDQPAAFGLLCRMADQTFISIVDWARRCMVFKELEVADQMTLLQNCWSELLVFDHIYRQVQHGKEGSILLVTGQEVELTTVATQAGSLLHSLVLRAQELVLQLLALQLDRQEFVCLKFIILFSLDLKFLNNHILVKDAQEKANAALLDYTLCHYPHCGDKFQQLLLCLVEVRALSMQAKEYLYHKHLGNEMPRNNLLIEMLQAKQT
Chain of Nuclear receptor coactivator 3 (Homo sapiens) (Q9Y6Q9 whole entry, looked up, the tested form may be a part): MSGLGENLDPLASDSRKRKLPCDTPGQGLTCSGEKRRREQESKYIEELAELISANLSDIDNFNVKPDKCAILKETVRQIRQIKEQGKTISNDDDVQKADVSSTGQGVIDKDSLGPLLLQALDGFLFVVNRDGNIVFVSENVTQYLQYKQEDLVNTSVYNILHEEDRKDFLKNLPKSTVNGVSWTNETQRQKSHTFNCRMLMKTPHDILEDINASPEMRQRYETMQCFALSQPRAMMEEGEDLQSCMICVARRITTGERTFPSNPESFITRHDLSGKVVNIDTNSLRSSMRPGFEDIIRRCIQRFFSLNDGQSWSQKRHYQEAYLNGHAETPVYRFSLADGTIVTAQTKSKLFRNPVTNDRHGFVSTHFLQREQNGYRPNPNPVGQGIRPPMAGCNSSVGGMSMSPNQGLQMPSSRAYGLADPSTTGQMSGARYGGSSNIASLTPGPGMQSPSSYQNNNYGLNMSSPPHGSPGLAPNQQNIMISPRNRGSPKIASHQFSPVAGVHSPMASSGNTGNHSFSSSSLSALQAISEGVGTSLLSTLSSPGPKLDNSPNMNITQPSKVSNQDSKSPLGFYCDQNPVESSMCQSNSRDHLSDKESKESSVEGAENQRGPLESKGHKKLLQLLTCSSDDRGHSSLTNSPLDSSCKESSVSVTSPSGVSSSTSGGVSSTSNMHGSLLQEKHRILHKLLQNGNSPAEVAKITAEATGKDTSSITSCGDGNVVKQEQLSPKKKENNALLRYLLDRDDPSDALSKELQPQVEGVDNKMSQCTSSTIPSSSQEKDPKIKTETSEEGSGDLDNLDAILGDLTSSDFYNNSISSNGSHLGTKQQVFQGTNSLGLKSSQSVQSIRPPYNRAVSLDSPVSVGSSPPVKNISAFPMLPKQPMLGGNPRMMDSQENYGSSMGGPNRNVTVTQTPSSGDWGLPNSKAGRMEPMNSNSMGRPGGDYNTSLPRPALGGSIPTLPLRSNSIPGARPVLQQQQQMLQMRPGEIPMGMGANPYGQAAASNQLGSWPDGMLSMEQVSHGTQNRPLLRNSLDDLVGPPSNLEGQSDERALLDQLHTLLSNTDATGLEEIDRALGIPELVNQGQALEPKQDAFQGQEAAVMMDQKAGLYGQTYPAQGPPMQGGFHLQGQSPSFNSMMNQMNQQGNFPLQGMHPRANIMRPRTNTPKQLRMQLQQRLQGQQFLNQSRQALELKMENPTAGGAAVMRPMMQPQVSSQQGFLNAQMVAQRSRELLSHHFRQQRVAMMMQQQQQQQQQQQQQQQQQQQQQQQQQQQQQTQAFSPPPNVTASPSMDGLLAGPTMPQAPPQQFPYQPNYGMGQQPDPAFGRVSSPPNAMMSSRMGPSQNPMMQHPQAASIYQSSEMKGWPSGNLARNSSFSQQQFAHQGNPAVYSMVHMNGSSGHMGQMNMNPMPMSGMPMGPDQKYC
Chain of Nuclear receptor subfamily 5 group A member 2 (Homo sapiens) (O00482 whole entry, looked up): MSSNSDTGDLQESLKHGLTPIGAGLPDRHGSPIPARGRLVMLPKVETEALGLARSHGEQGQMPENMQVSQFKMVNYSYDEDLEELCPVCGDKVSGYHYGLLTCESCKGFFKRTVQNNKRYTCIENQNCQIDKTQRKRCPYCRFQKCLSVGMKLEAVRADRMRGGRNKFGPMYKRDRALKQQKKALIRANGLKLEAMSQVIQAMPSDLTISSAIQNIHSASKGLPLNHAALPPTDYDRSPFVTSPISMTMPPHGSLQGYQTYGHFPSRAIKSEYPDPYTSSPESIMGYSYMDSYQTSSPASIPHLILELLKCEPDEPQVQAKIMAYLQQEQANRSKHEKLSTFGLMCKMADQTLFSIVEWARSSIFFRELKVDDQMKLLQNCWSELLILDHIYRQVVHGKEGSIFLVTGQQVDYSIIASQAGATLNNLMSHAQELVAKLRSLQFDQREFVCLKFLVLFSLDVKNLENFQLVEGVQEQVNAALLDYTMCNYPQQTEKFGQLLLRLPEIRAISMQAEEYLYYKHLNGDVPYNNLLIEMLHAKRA

Turning to `C[C@@H]1C[C@@H]2O[C@H]2/C=C\C=C\C(=O)Cc2c(Cl)c(O)cc(O)c2C(=O)O1`, the inhibition in assay [1] is 67.1% (active); in [2], 38% (active); in [3] it was 62.2% (active); in assay [4] it was 74.4% (active); in assay [5] it was -17.6%; in [6] it was 72% (active). Moreover, the inhibition in [7] is 55.7% (active); in [8], 68.5% (active); in assay [9], 56.9% (active); in assay [10] it was 79.3% (active); in [11], 64.3% (active); in [12] it was 68% (active).

Take `COc1ccc2nc(NC(=O)NC3CCCCC3)sc2c1`: the activation in assay [13] was 40.8% (active); in [14], 66.1% (active); in assay [15], 72.5% (active); in [17], 53.9% (active). The inhibition in assay [16] is 56.1% (active).

`CCOc1ccccc1NC(=O)Cn1nnc(C(=O)NCc2cccs2)c1N`: the inhibition is 83.1% (active) in assay [1] and 58.1% (active) in assay [2].

Consider `CC(=O)c1ccc2c(c1)OCCOCCOc1ccc(C(C)=O)cc1OCCOCCO2`, for which the activation in assay [13] was 19.6%; in [14] it was 25.9%; in [15], 36.5% (active); in assay [17], 26.6% (active). Besides, in [16], the inhibition was 22.4% (active).
